Records with an inconclusive call do not appear. Active and inactive are the calls of the source.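 The calls were made as follows, unless noted: active = viability loss from added drug above about 55%, and viability with drug at most 40%, in both replicates (limit read from the data, passing the limit was not always enough); inconclusive = both conditions met in only one replicate; inactive = neither replicate meets both conditions.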
Assays:
[1] = reducers of endogenous Her2 protein level, primary screen, SKBR3 breast tumor cells, AlphaScreen, ATP viability (AID 461;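 active = Her2 level under about 52% in both replicate screens, with viability over 70% of control, limit read from the data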;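 as to Her2 level: lower value means less Her2 protein in the cells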;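 as to viability: percent of carrier control wells set as 100% viability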); settings: 18-24 h, measured here: SKBR3 viability, ATP luminescence, at 10 µM
[2] = molecular target: Receptor tyrosine-protein kinase erbB-2 (Homo sapiens) (UniProt P04626); assay: as above; settings: 18-24 h, at 10 µM, stronger effect = lower value
[3] = SK-BR-3 cell growth inhibitors, pilot screen, 24 h, human (AID 572;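 active = viability at or below 10% of carrier control in both of two separate runs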;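 also: compound exposure lasted between 18 and 24 h rather than exactly 24 h; 100% = carrier-treated control wells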); settings: SK-BR-3 viability, CellTiter-Glo luminescence, at 10 µM, stronger effect = lower value
[4] = HUVEC growth inhibition – cell-based, human, primary screen (AID 575;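 active = viability at or below 30% in both replicate assays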;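 also: 100% = median of untreated cell wells with 0.1% DMSO on each plate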); settings: HUVEC proliferation, CellTiter-Glo luminescence, 72 h; at 10 µM; stronger effect = lower value
[5] = growth inhibitors of H69AR lung tumor, primary screen, human, duplicate replicates (AID 580;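 active = viability at or under a set limit in both replicates, limit being median viability minus 3 SD, cut at about 48% in these data, passing the limit was not always enough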;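 also: 100% = mean luminescence of untreated wells and 0% = no signal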); settings: H69AR lung tumor cells viability, ATP luminescence, 72 h; at 10 µM; stronger effect = lower value
[6] = reversal of MRP1-mediated doxorubicin resistance, pilot screen, H69AR cells, doxorubicin co-treatment (AID 601); settings: CellTiter-Glo, 72 h, at 10 µM; for differential viability (reversal): stronger effect = higher value
[7] = 384-well plate pilot, post-Golgi transport modulator project, inhibition of yeast transport mutant growth (AID 636; in the data active = inhibition above about 31%); settings: absorbance 615 nm, about 18 h, stronger effect = higher value
[8] = growth suppression of yeast trafficking mutant, preliminary HTS, modulators of trafficking downstream of Golgi apparatus project, 1536-format plate, OD 615 nm (AID 637; in the data active = inhibition above about 30%); settings: yeast transport mutant growth, absorbance 615 nm, 18 h; stronger effect = higher value
[9] = OD615 S. cerevisiae growth inhibition, permissive medium, pilot counter-assay, permissive growth control for S. cerevisiae lifespan shortening project (AID 705;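 active = growth inhibition above 25% in both replicates, a cutoff set 3 SD above the mean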); settings: OD615, 24 h, at 10 µM, stronger effect = higher value
[10] = Restrictive medium S. cerevisiae growth inhibition, OD615, pilot screen of yeast lifespan reduction project, restrictive growth control (AID 706;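 active = growth inhibition above a set limit, 3 SD over mean compound inhibition, in both replicates, cut at about 43% in these data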;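 also: modified DeaD lifespan yeast strain shifted to restrictive glucose medium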); settings: OD615, 48 h, at 10 µM, stronger effect = higher value
[11] = viability gain of MRP-1-high H69AR cells under doxorubicin, pilot screen, MRP-1 activator project, CellTiter-Glo, duplicate (AID 807;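 active = viability increase at or above a cutoff of the median across tested compounds plus 3 SD, cut at about 8.5% in these data, passing the limit was not always enough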;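 also: compound pretreatment 18-22 h then 72 h combined with doxorubicin; 0% = doxorubicin alone and 100% = vehicle without doxorubicin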); settings: H69AR viability with doxorubicin, CellTiter-Glo luminescence; at 10 µM; stronger effect = higher value
[12] = growth suppression of beta-catenin knockout HCT116, pilot screen, human colon tumor cells (AID 823;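 active = cell viability at or below a set limit in both duplicate runs, the limit being the all-compound median minus 4 SD, cut at about 23% in these data, passing the limit was not always enough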;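 also: 0% = wells killed by 20 µM Hyamine and 100% = untreated DMSO cell wells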); settings: CellTiter-Glo, 60 h, at 10 µM, stronger effect = lower value
[13] = growth suppression of PTEN-deleted HCT116, pilot screen, cell-based, HCT116 clonal line, CellTiter-Glo (AID 824;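 active = viability at or below 27.92% in each of two runs, the all-compound median minus 4 SD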;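 also: 0% = 20 µM Hyamine control and 100% = vehicle cell control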); settings: 60 h, at 10 µM, stronger effect = lower value
[14] = inhibitors of the yeast RAM network, pilot screen, dse1pr::URA3 reporter, 5-FOA selection (AID 869;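 active = inhibition over a set limit, the all-compound mean plus 3 SD, in both replicate runs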;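 also: 0% = DMSO wells with no growth and 100% = 10 µM 1-NA-PP1 with full growth; RAM network block rescues cells from 5-FOA so hits raise OD615 growth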); settings: S. cerevisiae dse1pr::URA3 5-FOA growth, OD615, 2 d; at 10 µM; stronger effect = higher value; strain carries analog-sensitive mutant Cbk1 kinase
[15] = RAM signaling pathway blockade in yeast – S. cerevisiae, Pdr1DBD-CYC8 efflux-inhibited sensitized strain, primary screen (AID 1298;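 active = RAM network inhibition above 8.4% in each of two replicates, 3 SD over the compound average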;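 also: 0% = DMSO untreated cells without growth and 100% = 10 µM 1-NA-PP1 full growth; higher means more yeast growth rescued from 5-FOA killing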); settings: S. cerevisiae cbk1-as DSE1-URA3 strain, 5-FOA growth OD615, 2 d; at 50 µM; stronger effect = higher value
[16] = H69AR cells + 2 uM doxorubicin, measured here: viability with 2 uM doxorubicin, stronger effect = lower value
[17] = H69AR cells, compound alone cytotoxicity

Sequence of Receptor tyrosine-protein kinase erbB-2 (Homo sapiens) (P04626 whole entry, looked up): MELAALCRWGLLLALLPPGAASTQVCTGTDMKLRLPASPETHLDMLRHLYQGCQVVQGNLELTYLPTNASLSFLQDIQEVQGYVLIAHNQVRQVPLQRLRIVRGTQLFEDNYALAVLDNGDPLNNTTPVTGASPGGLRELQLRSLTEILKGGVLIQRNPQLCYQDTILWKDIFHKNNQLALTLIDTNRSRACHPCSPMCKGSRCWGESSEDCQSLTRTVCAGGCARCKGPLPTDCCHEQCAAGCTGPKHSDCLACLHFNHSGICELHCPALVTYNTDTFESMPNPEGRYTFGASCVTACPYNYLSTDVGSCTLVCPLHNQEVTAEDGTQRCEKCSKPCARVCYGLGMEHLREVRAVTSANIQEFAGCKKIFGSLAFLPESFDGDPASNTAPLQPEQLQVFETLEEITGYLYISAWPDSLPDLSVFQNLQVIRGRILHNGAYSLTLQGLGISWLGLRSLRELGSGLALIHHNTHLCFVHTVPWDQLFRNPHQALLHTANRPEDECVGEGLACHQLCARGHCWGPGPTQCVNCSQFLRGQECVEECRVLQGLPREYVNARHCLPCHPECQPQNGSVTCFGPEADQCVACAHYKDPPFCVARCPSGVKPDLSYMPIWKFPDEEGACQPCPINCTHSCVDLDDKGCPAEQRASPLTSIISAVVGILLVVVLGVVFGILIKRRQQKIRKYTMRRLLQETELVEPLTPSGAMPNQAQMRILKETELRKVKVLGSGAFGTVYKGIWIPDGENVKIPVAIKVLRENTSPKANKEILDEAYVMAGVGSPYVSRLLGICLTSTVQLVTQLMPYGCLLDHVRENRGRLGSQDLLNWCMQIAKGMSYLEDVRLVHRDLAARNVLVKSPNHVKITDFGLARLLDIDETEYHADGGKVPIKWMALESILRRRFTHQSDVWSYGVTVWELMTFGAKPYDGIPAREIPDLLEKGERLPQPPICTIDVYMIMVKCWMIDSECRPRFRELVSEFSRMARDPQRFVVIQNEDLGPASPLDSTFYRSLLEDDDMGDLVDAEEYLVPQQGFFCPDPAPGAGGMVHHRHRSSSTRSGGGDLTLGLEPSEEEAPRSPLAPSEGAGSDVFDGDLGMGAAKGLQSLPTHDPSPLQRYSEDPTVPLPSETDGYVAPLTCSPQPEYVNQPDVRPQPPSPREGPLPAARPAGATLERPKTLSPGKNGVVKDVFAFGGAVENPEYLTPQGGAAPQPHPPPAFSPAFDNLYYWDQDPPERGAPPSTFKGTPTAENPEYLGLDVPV

Row | Structure (SMILES) | viability [1] [%] | Her2 level [2] | viability [3] | viability [4] | viability [5] | differential viability (reversal) ([6]; H69AR cells + 2 uM doxorubicin) | viability [6, 16] [%] | viability [6, 17] [%] | inhibition [7] | inhibition [8] | growth inhibition [9] | growth inhibition [10] | viability increase [11] | viability [12] | viability [13] | inhibition [14] | RAM network inhibition [15]
1 | COC(=O)c1ccsc1NC(=O)CN1C(=O)CCC1=O | 83.5 | 121% (inactive) | 83.5% (inactive) | 83.1% (inactive) | 91.6% (inactive) | 22.4% (inactive) | 69.2 | 91.6 | -1.33% (inactive) | 15.7% (inactive) | -2.7% (inactive) | -9.07% (inactive) | -1.57% (inactive) | 100% (inactive) | 98.7% (inactive) | -0.08% (inactive) | 0.15% (inactive)
2 | CCCNC(=O)C1CCN(S(=O)(=O)c2ccc3nc4c(c(C(=O)O)c3c2)CCCCC4)CC1 | 99 | 92% (inactive) | 99% (inactive) | 105% (inactive) | 98.7% (inactive) | 2.09% (inactive) | 96.6 | 98.7 | -1.87% (inactive) | 8.36% (inactive) | 2.08% (inactive) | -0.39% (inactive) | 1.14% (inactive) | 108% (inactive) | 103% (inactive) | 2.09% (inactive) | 7.93% (inactive)
3 | CCOC(=O)N1CCN(C(=O)c2ccc(CS(=O)(=O)c3c(Cl)cccc3Cl)o2)CC1 | 114 | 128% (inactive) | 114% (inactive) | 107% (inactive) | 96.5% (inactive) | -4.92% (inactive) | 101 | 96.5 | -3.07% (inactive) | -3.33% (inactive) | -9.35% (inactive) | -14% (inactive) | -2.77% (inactive) | 107% (inactive) | 100% (inactive) | 0.365% (inactive) | 1.21% (inactive)
4 | CN1CCN(C(=O)C2CCN(S(=O)(=O)c3ccc4c(c3)oc(=O)n4C)CC2)CC1 | 89 | 104% (inactive) | 89% (inactive) | 94.4% (inactive) | 107% (inactive) | 14.3% (inactive) | 92.4 | 107 | -2.95% (inactive) | 9.5% (inactive) | -6.74% (inactive) | -5.41% (inactive) | 1.79% (inactive) | 102% (inactive) | 102% (inactive) | 2.46% (inactive) | 3.79% (inactive)
5 | CCOC(=O)c1[nH]c(C)c(C(=O)Nc2ccc(Cl)cc2)c1C | 88.5 | 109% (inactive) | 88.5% (inactive) | 73.3% (inactive) | 85.9% (inactive) | -7.14% (inactive) | 93 | 85.9 | 1.92% (inactive) | 0.17% (inactive) | -1.96% (inactive) | 2.55% (inactive) | 2.64% (inactive) | 96.7% (inactive) | 95.2% (inactive) | 1.79% (inactive) | 3.1% (inactive)
6 | CCCCOc1ccc(-c2ncc(Cl)cn2)cc1 | 110 | 117% (inactive) | 110% (inactive) | 119% (inactive) | 93.9% (inactive) | 9.19% (inactive) | 84.8 | 93.9 | -4.94% (inactive) | 0.83% (inactive) | -14.9% (inactive) | -12.5% (inactive) | 3.52% (inactive) | 86.9% (inactive) | 96.8% (inactive) | 1.26% (inactive) | 3.37% (inactive)
7 | O=C(Nc1ccncc1)C1CCCN(S(=O)(=O)c2cccc3cccnc23)C1 (stereo unspecified) | 84.5 | 104% (inactive) | 84.5% (inactive) | 63% (inactive) | 17.4% (active) | -58.8% (inactive) | 76.2 | 17.4 | -7.07% (inactive) | 3.33% (inactive) | -10.3% (inactive) | -4.11% (inactive) | -6.31% (inactive) | 19.9% (active) | 23.8% (active) | 1.59% (inactive) | 2.56% (inactive)
8 | CCC(C)OC(=O)C1=C(C)NC2=C(C(=O)C(C(=O)OC)C(C)C2)C1c1ccc(N(C)C)cc1 (stereo unspecified) | 94.5 | 108% (inactive) | 94.5% (inactive) | 110% (inactive) | 95.8% (inactive) | 4.35% (inactive) | 91.5 | 95.8 | -2.11% (inactive) | -5.09% (inactive) | -3.15% (inactive) | -7.23% (inactive) | -0.39% (inactive) | 86% (inactive) | 75.7% (inactive) | 1.46% (inactive) | 8.17% (inactive)
9 | Cc1cc(NC(=O)COc2cccc(C)c2C)no1 | 96 | 102% (inactive) | 96% (inactive) | 94.2% (inactive) | 108% (inactive) | 15.6% (inactive) | 92.5 | 108 | -0.53% (inactive) | -4.26% (inactive) | -0.27% (inactive) | 6.53% (inactive) | 3.52% (inactive) | 102% (inactive) | 105% (inactive) | 2.08% (inactive) | 2.68% (inactive)
10 | O=C(CN1C(=O)c2ccccc2S1(=O)=O)NCc1ccccc1Cl | 90.5 | 108% (inactive) | 90.5% (inactive) | 99% (inactive) | 89.3% (inactive) | 6.38% (inactive) | 82.9 | 89.3 | -2.05% (inactive) | -2.17% (inactive) | -8.21% (inactive) | -12.6% (inactive) | -0.47% (inactive) | 102% (inactive) | 100% (inactive) | 0.125% (inactive) | 4.41% (inactive)
11 | COC(=O)c1sc(NC(=O)COc2ccccc2OC)nc1C | 99.5 | 90% (inactive) | 99.5% (inactive) | 99.8% (inactive) | 95.1% (inactive) | 11.6% (inactive) | 83.5 | 95.1 | -6.22% (inactive) | -4% (inactive) | -1.71% (inactive) | -0.995% (inactive) | -1.51% (inactive) | 102% (inactive) | 101% (inactive) | 1.06% (inactive) | 9% (inactive)
12 | CNC(=O)c1ccccc1NC(=O)c1c(O)c2c([nH]c1=O)CCCC2 | 112 | 79% (inactive) | 112% (inactive) | 98.9% (inactive) | 109% (inactive) | 8.66% (inactive) | 99.9 | 109 | -1.71% (inactive) | 0.48% (inactive) | -17.1% (inactive) | -10.1% (inactive) | -2.56% (inactive) | 88.9% (inactive) | 94.5% (inactive) | 1.7% (inactive) | 3.36% (inactive)
13 | CN(C)S(=O)(=O)c1ccc2c(c1)c(=O)c(C(=O)NCCCN1CCCCCC1)cn2C | 110 | 105% (inactive) | 110% (inactive) | 90.7% (inactive) | 102% (inactive) | -4.19% (inactive) | 106 | 102 | -1.03% (inactive) | -7.83% (inactive) | 9.68% (inactive) | 8.09% (inactive) | -1.28% (inactive) | 103% (inactive) | 99.5% (inactive) | 0.785% (inactive) | 0.76% (inactive)
14 | COc1cccc(C2CC(c3c(Cl)cccc3Cl)n3nc(N)nc3N2)c1 (stereo unspecified) | 97 | 104% (inactive) | 97% (inactive) | 81.2% (inactive) | 83.6% (inactive) | 4.33% (inactive) | 79.3 | 83.6 | -4.53% (inactive) | -0.98% (inactive) | 4.74% (inactive) | 9.22% (inactive) | -0.07% (inactive) | 103% (inactive) | 91.4% (inactive) | -0.3% (inactive) | 6.92% (inactive)
15 | COc1ccc(C2CC(c3cccs3)n3nc(N)nc3N2)cc1 (stereo unspecified) | 113 | 102% (inactive) | 113% (inactive) | 89.3% (inactive) | 91.4% (inactive) | 7.99% (inactive) | 83.4 | 91.4 | -2.4% (inactive) | -6.39% (inactive) | 2.05% (inactive) | 17% (inactive) | -1.71% (inactive) | 94.2% (inactive) | 82.2% (inactive) | 0.275% (inactive) | 8.26% (inactive)
16 | CSc1cccc(NC(=O)C2CCN(S(=O)(=O)c3ccc(F)cc3)CC2)c1 | 77.5 | 70.5% (inactive) | 77.5% (inactive) | 93.7% (inactive) | 84.4% (inactive) | -0.92% (inactive) | 85.3 | 84.4 | -7.57% (inactive) | -6.23% (inactive) | -1.68% (inactive) | -13.7% (inactive) | -4.63% (inactive) | 64.3% (inactive) | 62% (inactive) | 1.71% (inactive) | 7.8% (inactive)
17 | Cc1cccc(C)c1OCc1nnc(SCC(=O)Nc2ccccc2F)o1 | 95.5 | 101% (inactive) | 95.5% (inactive) | 108% (inactive) | 83% (inactive) | -7.2% (inactive) | 90.2 | 83 | -5.2% (inactive) | -5.17% (inactive) | -12.4% (inactive) | -9.96% (inactive) | -1.03% (inactive) | 98.8% (inactive) | 98.1% (inactive) | 3.38% (inactive) | 3.85% (inactive)
18 | Cc1nc2ccccc2c2oc(C(=O)NCCN3CCCCC3C)cc12 (stereo unspecified) | 81 | 94% (inactive) | 81% (inactive) | 99.5% (inactive) | 93.1% (inactive) | -6.12% (inactive) | 99.2 | 93.1 | -3.46% (inactive) | -3% (inactive) | -3.45% (inactive) | 0.34% (inactive) | -2.08% (inactive) | 66.4% (inactive) | 70.6% (inactive) | 1.77% (inactive) | -0.67% (inactive)
